From the supplement of paper PMC10849652
Of roughly 7,900 targets only a part is listed; those with a hit were picked by preference. About 0.6% of all pairs of compound and target were hits. A number with no mark means an inactive call.

How the values were obtained:
Experiment in all cases: log2 fold change, soluble protein after heating vs DMSO (PISA); higher = thermal stabilisation; K562 cells, 10 uM, 30 min; active = over 0.2 and 3.5 SD of the protein, either way, in both replicates (recomputed)
[1] = compound: CS(=O)(=O)c1ccc(-c2cnc(N)c(C(=O)Nc3ccccc3)n2)cc1
Procedure, shortened: (§1)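 K562 cells (2×10^6 cells/mL) were treated with 10 μM compound for 30 min, and aliquots were heated for 3 min over 48°C-58°C. Pooled aliquots were extracted in PBS with 0.5% NP-40 at 4°C, and the supernatant after 21,000xg for 90 min was measured by TMTpro 16plex LC-MS/MS with channel sums equalised. Reported thermal stability, relative to control samples and from duplicates, is a log2 fold change.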

[2] = compound: C[C@@H]1COCCN1C2=NC(=NC(=C2)C3(CC3)S(=O)(=O)C)C4=C5C=CNC5=CC=C4
Procedure, shortened: as §1

[3] = compound: C[C@H](C1=CC=C(C=C1)C(=O)NC2=C3C=CNC3=NC=C2)N
Procedure, shortened: as §1

duvelisib = compound: C[C@H](Nc1ncnc2nc[nH]c12)c1cc2cccc(Cl)c2c(=O)n1-c1ccccc1 [duvelisib]
Procedure, shortened: as §1

gandotinib = compound: Cc1cc(Nc2cc(CN3CCOCC3)c3nc(C)c(Cc4ccc(Cl)cc4F)n3n2)n[nH]1 [gandotinib]
Procedure, shortened: as §1

tozasertib = compound: Cc1cc(Nc2cc(N3CCN(C)CC3)nc(Sc3ccc(NC(=O)C4CC4)cc3)n2)n[nH]1 [tozasertib]
Procedure, shortened: as §1

[4] = compound: Cc1cc(SCc2sc(-c3ccc(C(F)(F)F)cc3)nc2C)ccc1OCC(=O)O
Procedure, shortened: as §1

ispinesib = compound: Cc1ccc(C(=O)N(CCCN)[C@@H](c2nc3cc(Cl)ccc3c(=O)n2Cc2ccccc2)C(C)C)cc1 [ispinesib]
Procedure, shortened: as §1

crizotinib = compound: C[C@@H](Oc1cc(-c2cnn(C3CCNCC3)c2)cnc1N)c1c(Cl)ccc(F)c1Cl [crizotinib]
Procedure, shortened: as §1

doramapimod = compound: Cc1ccc(-n2nc(C(C)(C)C)cc2NC(=O)Nc2ccc(OCCN3CCOCC3)c3ccccc23)cc1 [doramapimod]
Procedure, shortened: as §1

Sequence of UniProt Q96ET8 (Q96ET8 whole entry, looked up): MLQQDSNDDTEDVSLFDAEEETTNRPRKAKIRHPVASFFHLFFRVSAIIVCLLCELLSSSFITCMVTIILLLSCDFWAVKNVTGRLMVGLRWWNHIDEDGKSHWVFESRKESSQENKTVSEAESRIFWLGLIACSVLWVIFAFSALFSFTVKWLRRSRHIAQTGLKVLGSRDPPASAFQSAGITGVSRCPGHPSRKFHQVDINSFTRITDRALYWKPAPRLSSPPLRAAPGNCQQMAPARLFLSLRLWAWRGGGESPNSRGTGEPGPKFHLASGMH
Sequence of UniProt Q9BQB6 (Q9BQB6 whole entry, looked up): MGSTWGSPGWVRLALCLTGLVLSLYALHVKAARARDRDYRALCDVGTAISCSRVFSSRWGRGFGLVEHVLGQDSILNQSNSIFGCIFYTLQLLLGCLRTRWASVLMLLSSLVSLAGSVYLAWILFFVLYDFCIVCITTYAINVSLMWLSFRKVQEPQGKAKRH
Sequence of UniProt Q8IWA0 (Q8IWA0 whole entry, looked up): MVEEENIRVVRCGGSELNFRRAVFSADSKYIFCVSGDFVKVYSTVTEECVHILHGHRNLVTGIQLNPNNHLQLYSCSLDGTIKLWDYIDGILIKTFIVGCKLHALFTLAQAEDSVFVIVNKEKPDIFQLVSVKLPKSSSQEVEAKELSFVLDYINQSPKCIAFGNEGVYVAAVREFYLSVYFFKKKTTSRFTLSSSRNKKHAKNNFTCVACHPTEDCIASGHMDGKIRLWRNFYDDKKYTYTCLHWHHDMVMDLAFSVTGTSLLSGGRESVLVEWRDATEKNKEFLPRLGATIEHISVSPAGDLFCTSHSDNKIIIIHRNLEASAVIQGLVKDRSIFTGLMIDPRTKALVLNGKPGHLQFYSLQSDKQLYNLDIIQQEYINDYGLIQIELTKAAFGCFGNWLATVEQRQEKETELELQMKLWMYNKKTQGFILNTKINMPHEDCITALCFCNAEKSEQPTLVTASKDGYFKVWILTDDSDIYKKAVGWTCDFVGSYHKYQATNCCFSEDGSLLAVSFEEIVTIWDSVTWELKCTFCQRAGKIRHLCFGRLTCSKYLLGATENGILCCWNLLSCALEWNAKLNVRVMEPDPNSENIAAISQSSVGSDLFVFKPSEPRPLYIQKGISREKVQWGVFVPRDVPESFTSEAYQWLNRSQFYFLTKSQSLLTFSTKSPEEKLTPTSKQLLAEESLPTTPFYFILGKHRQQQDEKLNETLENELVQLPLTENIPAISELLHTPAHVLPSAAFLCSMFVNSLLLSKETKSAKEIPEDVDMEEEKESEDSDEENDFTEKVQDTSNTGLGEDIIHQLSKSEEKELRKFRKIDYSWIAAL
Sequence of UniProt Q8NE00 (Q8NE00 whole entry, looked up): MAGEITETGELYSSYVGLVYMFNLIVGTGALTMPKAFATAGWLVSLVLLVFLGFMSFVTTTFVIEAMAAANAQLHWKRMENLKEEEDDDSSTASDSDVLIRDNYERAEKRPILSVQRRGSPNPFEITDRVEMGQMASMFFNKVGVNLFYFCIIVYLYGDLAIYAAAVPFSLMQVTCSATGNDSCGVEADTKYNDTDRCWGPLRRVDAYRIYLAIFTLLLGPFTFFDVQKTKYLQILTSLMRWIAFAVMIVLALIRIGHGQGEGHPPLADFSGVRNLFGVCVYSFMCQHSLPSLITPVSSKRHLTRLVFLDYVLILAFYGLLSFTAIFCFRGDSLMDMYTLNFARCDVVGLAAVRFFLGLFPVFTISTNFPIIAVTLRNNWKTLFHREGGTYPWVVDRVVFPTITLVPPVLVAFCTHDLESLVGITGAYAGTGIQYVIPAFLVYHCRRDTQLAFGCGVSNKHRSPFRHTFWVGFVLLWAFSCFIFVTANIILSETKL
Sequence of UniProt Q5VZI3 (Q5VZI3 whole entry, looked up): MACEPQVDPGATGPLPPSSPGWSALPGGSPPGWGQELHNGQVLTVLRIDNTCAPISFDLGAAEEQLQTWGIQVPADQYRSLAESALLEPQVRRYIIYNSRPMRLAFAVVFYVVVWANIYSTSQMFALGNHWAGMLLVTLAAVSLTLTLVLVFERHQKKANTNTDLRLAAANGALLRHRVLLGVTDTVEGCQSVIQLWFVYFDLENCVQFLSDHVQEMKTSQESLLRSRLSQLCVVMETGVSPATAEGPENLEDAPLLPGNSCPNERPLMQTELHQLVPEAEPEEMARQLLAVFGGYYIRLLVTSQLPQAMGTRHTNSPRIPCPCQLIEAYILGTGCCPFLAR
Sequence of UniProt Q8N2K1 (Q8N2K1 whole entry, looked up): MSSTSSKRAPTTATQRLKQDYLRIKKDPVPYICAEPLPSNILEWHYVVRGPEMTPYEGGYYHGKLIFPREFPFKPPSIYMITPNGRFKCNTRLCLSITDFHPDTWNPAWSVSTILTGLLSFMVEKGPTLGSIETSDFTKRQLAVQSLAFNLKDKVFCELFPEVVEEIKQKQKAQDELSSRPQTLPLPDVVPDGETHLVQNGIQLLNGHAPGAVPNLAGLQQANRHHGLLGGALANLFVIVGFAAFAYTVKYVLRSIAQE
Sequence of UniProt Q96DX7 (Q96DX7 whole entry, looked up): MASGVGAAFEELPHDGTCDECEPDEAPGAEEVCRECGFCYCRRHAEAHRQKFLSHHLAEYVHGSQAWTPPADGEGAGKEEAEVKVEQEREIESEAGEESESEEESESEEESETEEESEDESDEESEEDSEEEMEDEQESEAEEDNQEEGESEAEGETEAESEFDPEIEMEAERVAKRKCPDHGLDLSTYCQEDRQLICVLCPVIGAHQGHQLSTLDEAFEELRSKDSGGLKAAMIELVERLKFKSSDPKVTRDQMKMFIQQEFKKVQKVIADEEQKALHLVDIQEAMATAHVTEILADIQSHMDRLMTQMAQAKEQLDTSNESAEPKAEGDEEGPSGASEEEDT
Sequence of UniProt Q9HCS7 (Q9HCS7 whole entry, looked up): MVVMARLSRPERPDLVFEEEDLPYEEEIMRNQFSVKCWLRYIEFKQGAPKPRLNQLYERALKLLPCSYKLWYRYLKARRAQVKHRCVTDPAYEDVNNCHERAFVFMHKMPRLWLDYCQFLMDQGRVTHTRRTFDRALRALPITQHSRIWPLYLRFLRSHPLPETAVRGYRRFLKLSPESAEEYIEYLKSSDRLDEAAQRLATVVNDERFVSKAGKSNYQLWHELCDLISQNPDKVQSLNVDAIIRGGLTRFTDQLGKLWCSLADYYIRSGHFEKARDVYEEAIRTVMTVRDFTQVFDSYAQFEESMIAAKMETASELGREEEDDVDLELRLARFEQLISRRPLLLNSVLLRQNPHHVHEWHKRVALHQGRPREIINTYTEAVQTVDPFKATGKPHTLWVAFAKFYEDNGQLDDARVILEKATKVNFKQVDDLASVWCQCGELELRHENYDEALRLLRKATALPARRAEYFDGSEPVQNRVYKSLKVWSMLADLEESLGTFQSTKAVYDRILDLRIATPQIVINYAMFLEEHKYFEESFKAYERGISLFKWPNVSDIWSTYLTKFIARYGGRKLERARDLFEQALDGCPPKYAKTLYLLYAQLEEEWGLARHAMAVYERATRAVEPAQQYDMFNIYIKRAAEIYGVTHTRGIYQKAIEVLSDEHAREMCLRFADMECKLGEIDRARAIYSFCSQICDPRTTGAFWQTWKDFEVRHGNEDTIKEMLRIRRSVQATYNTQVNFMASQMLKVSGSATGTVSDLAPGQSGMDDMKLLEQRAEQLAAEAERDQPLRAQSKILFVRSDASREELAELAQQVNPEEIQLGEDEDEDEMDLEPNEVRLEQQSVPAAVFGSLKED
Sequence of UniProt Q86XT9 (Q86XT9 whole entry, looked up): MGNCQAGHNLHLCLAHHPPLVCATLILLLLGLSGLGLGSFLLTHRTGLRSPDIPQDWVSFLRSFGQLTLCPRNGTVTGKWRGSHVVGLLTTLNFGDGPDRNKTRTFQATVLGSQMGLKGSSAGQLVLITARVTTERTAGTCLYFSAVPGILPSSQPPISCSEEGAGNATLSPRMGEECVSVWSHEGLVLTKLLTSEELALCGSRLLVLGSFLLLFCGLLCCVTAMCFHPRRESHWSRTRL
Sequence of UniProt Q15906 (Q15906 whole entry, looked up): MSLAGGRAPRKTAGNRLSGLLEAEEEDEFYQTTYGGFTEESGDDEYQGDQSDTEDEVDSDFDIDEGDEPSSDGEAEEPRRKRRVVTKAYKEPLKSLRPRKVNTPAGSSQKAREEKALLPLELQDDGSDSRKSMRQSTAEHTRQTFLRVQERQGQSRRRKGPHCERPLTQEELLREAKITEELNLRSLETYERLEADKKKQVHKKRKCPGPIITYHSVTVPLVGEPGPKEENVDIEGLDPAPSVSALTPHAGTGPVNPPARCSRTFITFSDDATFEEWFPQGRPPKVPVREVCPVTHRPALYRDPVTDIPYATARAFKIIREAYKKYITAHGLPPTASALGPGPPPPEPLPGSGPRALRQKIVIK
Sequence of UniProt Q9HCN3 (Q9HCN3 whole entry, looked up): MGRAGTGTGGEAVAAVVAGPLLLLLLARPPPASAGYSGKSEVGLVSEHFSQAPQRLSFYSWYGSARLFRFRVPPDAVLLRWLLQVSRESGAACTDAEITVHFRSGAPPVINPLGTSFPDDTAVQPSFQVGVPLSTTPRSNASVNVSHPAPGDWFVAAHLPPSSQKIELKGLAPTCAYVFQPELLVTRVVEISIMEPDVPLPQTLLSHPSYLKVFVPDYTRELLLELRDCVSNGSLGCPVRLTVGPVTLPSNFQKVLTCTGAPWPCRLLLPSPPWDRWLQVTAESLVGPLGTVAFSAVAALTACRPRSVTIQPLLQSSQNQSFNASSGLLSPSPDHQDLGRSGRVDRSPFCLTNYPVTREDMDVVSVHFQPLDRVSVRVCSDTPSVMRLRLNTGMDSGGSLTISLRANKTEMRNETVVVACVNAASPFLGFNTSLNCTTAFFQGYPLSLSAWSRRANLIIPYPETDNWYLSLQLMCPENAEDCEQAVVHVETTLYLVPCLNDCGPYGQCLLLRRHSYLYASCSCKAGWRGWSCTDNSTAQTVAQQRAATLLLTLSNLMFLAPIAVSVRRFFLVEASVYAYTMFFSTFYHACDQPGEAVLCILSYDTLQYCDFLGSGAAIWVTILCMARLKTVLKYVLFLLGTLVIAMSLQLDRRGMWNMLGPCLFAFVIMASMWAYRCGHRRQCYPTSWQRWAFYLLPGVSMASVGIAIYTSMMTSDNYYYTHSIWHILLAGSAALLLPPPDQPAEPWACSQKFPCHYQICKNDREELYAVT

Row | Target | log2 fold change [1] | log2 fold change [2] | log2 fold change [3] | log2 fold change (duvelisib) | log2 fold change (gandotinib) | log2 fold change (tozasertib) | log2 fold change [4] | log2 fold change (ispinesib) | log2 fold change (crizotinib) | log2 fold change (doramapimod)
1 | UFM1 isoform 2 (UniProt P61960) | -0.009 | -0.065 | -0.157 | -0.004 | -0.066 | -0.042 | 0.063 |  |  | 
2 | UBXN8 (UniProt O00124) | 0.054 | -0.094 | 0.161 | 0.234 | 0.026 | -0.077 | -0.101 | -0.193 |  | 
3 | U2AF1L5 (UniProt P0DN76) |  |  |  | -0.014 |  | -0.025 | 0.023 |  | -0.105 | -0.1
4 | TOM1 (UniProt O60784) | -0.04 | -0.05 |  |  | -0.018 | 0.044 |  |  | -0.054 | 0.052
5 | TVP23C (UniProt Q96ET8) |  |  | 0.03 | -0.065 | -0.016 | -0.028 | -0.092 |  |  | 
6 | VWA3B isoform 6 (UniProt Q502W6) |  | 0.074 | 0.045 | 0.337 | -0.08 | 0.028 | 0.172 | -0.266 | -0.012 | 0.079
7 | UBIAD1 (UniProt Q9Y5Z9) | 0.107 |  | 0.001 | 0.021 | 0.069 | -0.019 | 0.004 | -0.117 | 0.024 | -0.1
8 | VKORC1 (UniProt Q9BQB6) | 0.012 |  | -0.032 | 0.153 | -0.116 | -0.027 | 0.106 | -0.108 | 0.494 (active) | 0.033
9 | ULBP1 (UniProt Q9BZM6) | 0.188 | 0.192 | 0.156 | -0.024 |  | 0.044 | 0.014 | 0.011 |  | 
10 | TSPAN13 (UniProt O95857) | -0.055 | 0.4 | -0.17 | 0.045 | -0.05 | -0.06 | -0.124 | -0.03 |  | 
11 | TRIM44 (UniProt Q96DX7) | 0.013 |  | -0.059 | 0.063 | 0.045 | 0.022 | 0.024 | 0.03 | 0.083 | -0.004
12 | VDAC1 (UniProt C9JI87) | 0.017 | -0.195 | 0.275 | 0.09 |  |  | -0.281 | -0.743 (active) |  | 
13 | WARS1 (UniProt G3V5U1) | 0.092 | -0.282 |  |  |  |  |  |  | 0.09 | -0.299
14 | TMEM8A (UniProt Q9HCN3) | 0.425 |  | 0.049 | 0.394 | 0.014 | -0.026 | -0.095 | -0.065 |  | 
15 | WDR4 isoform 3 (UniProt P57081) | 0.074 | 0.125 |  |  | -0.247 |  |  |  |  | 
16 | TRIM5 (UniProt Q9C035) | -0.032 | 0.037 | 0.148 | -0.109 |  | -0.096 | -0.127 | -0.821 (active) |  | 
17 | TUBA4A (UniProt C9JJQ8) | 0.009 |  | -0.159 | 0.19 |  | 0.001 | 0.108 |  | -0.019 | -0.046
18 | XAB2 (UniProt Q9HCS7) |  | -0.223 |  | -0.146 |  |  | 0.013 | -0.223 | -0.69 (active) | -0.035

Row | Target | log2 fold change [1] | log2 fold change [2] | log2 fold change [3] | log2 fold change (duvelisib) | log2 fold change (gandotinib) | log2 fold change (tozasertib) | log2 fold change [4] | log2 fold change (ispinesib) | log2 fold change (crizotinib) | log2 fold change (doramapimod)
19 | WARS1 (UniProt G3V227) |  | -0.024 | 0.147 | -0.011 |  | -0.016 | -0.015 |  |  | 
20 | UBAP2L (UniProt F8W726) |  |  |  |  | -0.072 | -0.003 |  |  |  | 
21 | TMEM268 isoform 3 (UniProt Q5VZI3) | -0.146 | -0.308 | -0.078 | 0.371 | 0.124 | -0.073 | -0.063 | -0.227 |  | 
22 | WARS1 (UniProt G3V339) |  | -0.123 |  |  |  |  |  |  |  | 
23 | UBE2D1 (UniProt P51668) | 0.062 |  | -0.004 | 0.054 | 0.047 | -0.048 | 0.102 | 0.056 |  | 
24 | TMEM104 (UniProt Q8NE00) |  | 0.012 | 0.009 | 0.129 | -0.087 |  | -0.049 | -0.34 | -0.145 | 0.112
25 | UTP20 (UniProt O75691) |  | -0.379 |  |  |  | 0.021 |  |  |  | 
26 | VPS72 isoform 2 (UniProt Q15906) | -0.041 | 0.093 | 0.196 | -0.021 |  | 0.007 | -0.021 | 0.218 |  | 
27 | XIAP (UniProt P98170) | 0.125 | 0.092 | -0.09 | 0.068 | 0.061 | -0.01 | -0.036 |  |  | 
28 | TRPT1 isoform 4 (UniProt Q86TN4) | -0.176 |  |  |  |  |  |  | -0.105 | -0.011 | 0.013
29 | TXNRD1 isoform 7 (UniProt Q16881) | 0.075 | -0.026 |  | -0.049 | 0.125 |  | -0.015 |  |  | 
30 | WARS1 (UniProt G3V277) | -0.009 |  |  |  | -0.218 | -0.206 |  |  | -0.001 | 0.029
31 | UBE2J2 isoform 3 (UniProt Q8N2K1) | 0.252 | -0.076 | -0.365 | 0.101 | 0.028 | -0.094 | -0.01 |  |  | 
32 | TRIM23 (UniProt P36406) | 0.143 |  | -0.122 | 0.008 | 0.128 | -0.135 | 0.001 | 0.115 | 0.152 | -0.043
33 | WDR75 (UniProt Q8IWA0) |  | -0.03 | 0.185 | -0.082 |  | -0.2 | 0.112 | -0.219 | -0.07 | 0.145
34 | TMEM219 (UniProt Q86XT9) | 0.049 | -0.036 | 0.114 | -0.163 | 0.034 | -0.055 | -0.241 |  |  | 
35 | UNC119B (UniProt A6NIH7) | 0.026 |  | 0.039 | 0.178 | 0.034 | -0.019 | -0.064 | 0.527 (active) | -0.08 | 0.263
36 | TTC26 |  |  |  |  |  | -0.11 |  | 0.105 |  | 
